Experimental findings from PubChem BioAssay (NCI) are described below.

This is part of a sample that, as a whole, favours compounds with a hit. Of some 83,000 tested, about 20% had one in any assay.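 Interpretation: 100, growth as untreated; towards 0, rising growth inhibition; 0, no net growth; 0 to -100, cell death. Compounds scoring below 10 were considered active.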 Unmarked numbers belong to inactive results. Calls of active or inactive are those of the source.

Among the test systems are SR leukemia; RPMI-8226 leukemia; OVCAR-8 ovarian; OVCAR-5 ovarian; OVCAR-4 ovarian; SK-OV-3 ovarian; IGROV1 ovarian; HS 578T breast; NCI/ADR-RES ovarian; T-47D breast; MDA-MB-435 melanoma; SW-620 colon; MCF7 breast; HCT-116 colon; HCC-2998 colon; KM12 colon; BT-549 breast.
What all share (assay): NCI-60 one-dose screen, 48 h (100 = growth as untreated, 0 = no growth, -100 = all killed)
Conditions in all cases: 10 µM unless noted

`CCCn1cnc2c(c1=N)C(c1ccc(F)cc1)c1sc3c(CC)cccc3c1O2` (stereo not drawn): the growth was 1.23% (active) with SR leukemia; 4.79% (active) with RPMI-8226 leukemia; 26.2% with OVCAR-8 ovarian; 23.3% in the assay on OVCAR-5 ovarian; 26.6% in the assay on OVCAR-4 ovarian; 40.3% with SK-OV-3 ovarian. Besides, the growth was 10.2% in the assay on IGROV1 ovarian; 16.5% with HS 578T breast; -13.9% (active) with NCI/ADR-RES ovarian; 72.7% in the assay on T-47D breast; -25.2% (active) in the assay with MDA-MB-435 melanoma; 17.7% in the assay with SW-620 colon. In addition, the growth is 18.1% with MCF7 breast, 7.53% (active) with HCT-116 colon, 24.2% in the assay on HCC-2998 colon and 10.7% with KM12 colon.

With `COc1ccc(C2c3sc4c(C)cccc4c3Oc3nc(CC(=O)Nc4ccccc4)[nH]c(=O)c32)cc1` (stereo not drawn), the growth with SR leukemia was 62.7%; in the assay on RPMI-8226 leukemia, 89.5%; in the assay with OVCAR-8 ovarian, 99.8%; with OVCAR-5 ovarian, 88.7%; in the assay with OVCAR-4 ovarian, 65%; with SK-OV-3 ovarian, 85.8%. Besides, the growth in the assay on IGROV1 ovarian was 47.9%; in the assay with HS 578T breast it was 87.8%; in the assay with NCI/ADR-RES ovarian, 38.7%; in the assay on T-47D breast, 84.4%; in the assay with MDA-MB-435 melanoma, 33.7%; in the assay on SW-620 colon it was 74.9%. The growth with MCF7 breast was 55.6%; in the assay on HCT-116 colon it was 73.6%; in the assay on HCC-2998 colon it was 93.8%; in the assay on KM12 colon, 92.7%.

Turning to `CC1(COc2ccc3ncc(C#Cc4cncc(C(=O)Nc5cccc(C(F)(F)F)c5)c4)n3n2)COC1`, the growth was 56.5% with SR leukemia; 92.7% with RPMI-8226 leukemia; 81.4% in the assay with OVCAR-8 ovarian; 81.7% in the assay on OVCAR-5 ovarian; 82.1% with OVCAR-4 ovarian; 96.9% with SK-OV-3 ovarian. The growth is 62% with IGROV1 ovarian; 53.6% with HS 578T breast; 80.3% with NCI/ADR-RES ovarian; 78.9% with T-47D breast; 89.2% in the assay with MDA-MB-435 melanoma; 69% in the assay on SW-620 colon. Besides, the growth in the assay on MCF7 breast is 62.8%; in the assay on HCT-116 colon, 56.4%; with HCC-2998 colon it was 86.9%; in the assay with KM12 colon, 21.1%.

For `CCN(CC)CCn1c2ccc(O)cc2c2sc3cc(OC)ccc3c(=O)c21`, the growth is -13.4% (active) in the assay on SR leukemia; -13.1% (active) in the assay with RPMI-8226 leukemia; 19.3% with OVCAR-8 ovarian; 44.7% in the assay on OVCAR-5 ovarian; 28.2% in the assay with OVCAR-4 ovarian; 74.7% in the assay on SK-OV-3 ovarian. Further, the growth in the assay on IGROV1 ovarian is 19.2%; with HS 578T breast it was 63.6%; in the assay with NCI/ADR-RES ovarian, 20.8%; in the assay on T-47D breast, 59.3%; in the assay with BT-549 breast, 68.1%; with MDA-MB-435 melanoma it was 19.4%. Besides, the growth with SW-620 colon was -50.8% (active); in the assay with MCF7 breast, -55.2% (active); in the assay with HCT-116 colon, -46% (active); in the assay with HCC-2998 colon, 36.6%; with KM12 colon, 25%.

Turning to `Cc1cccc2c3c(sc12)C(c1ccc(F)cc1)C(C#N)=C(/N=C/c1ccc(Cl)cc1)O3` (stereo not drawn), the growth with SR leukemia was 10.5%; in the assay on RPMI-8226 leukemia, 19.7%; with OVCAR-8 ovarian, -3.92% (active); in the assay with OVCAR-5 ovarian, 23.5%; in the assay with OVCAR-4 ovarian, 70%; with SK-OV-3 ovarian, 34.8%. The growth in the assay on IGROV1 ovarian was 22.5%; in the assay with HS 578T breast it was 1.34% (active); in the assay with NCI/ADR-RES ovarian, 2.96% (active); in the assay on T-47D breast it was 56.7%; with BT-549 breast it was -26.5% (active); in the assay with MDA-MB-435 melanoma, -12.4% (active). The growth was 19.6% in the assay with SW-620 colon; 14.1% in the assay with MCF7 breast; 2.26% (active) in the assay with HCT-116 colon; 5.44% (active) in the assay with HCC-2998 colon; 15.7% in the assay with KM12 colon.

As to `COc1ccc([C@H]2c3[nH]c4ccccc4c3C[C@H]3C(=O)N(C4CCN(Cc5c(Cl)cccc5Cl)CC4)CC(=O)N23)c(OC)c1`, the growth with SR leukemia was 85%; in the assay on RPMI-8226 leukemia, 89.9%; with OVCAR-8 ovarian, 97.5%; in the assay with OVCAR-5 ovarian, 96.7%; in the assay on OVCAR-4 ovarian, 97.2%; in the assay with SK-OV-3 ovarian, 117%. Also, the growth with IGROV1 ovarian is 78.9%; in the assay with HS 578T breast, 88.4%; in the assay on NCI/ADR-RES ovarian it was 90.5%; in the assay with T-47D breast it was 83.6%; in the assay with BT-549 breast it was 119%; with MDA-MB-435 melanoma, 102%. Further, the growth in the assay on SW-620 colon was 95.4%; in the assay with MCF7 breast it was 84.3%; in the assay with HCT-116 colon, 92.6%; in the assay with HCC-2998 colon, 113%; in the assay with KM12 colon it was 96.8%.

For `COc1ccc(OC)c(-c2nc(SCC(=O)c3ccc(Br)cc3)nc(Nc3ccc(S(N)(=O)=O)cc3)c2C#N)c1`, the growth with SR leukemia was 13.9%; in the assay on RPMI-8226 leukemia, 51.2%; in the assay with OVCAR-8 ovarian, 62.8%; with OVCAR-5 ovarian it was 73.3%; in the assay with OVCAR-4 ovarian it was 57.3%; with SK-OV-3 ovarian, 79.9%. The growth in the assay with IGROV1 ovarian was 54.7%; with HS 578T breast, 13.4%; with NCI/ADR-RES ovarian, 74.4%; with T-47D breast, 71.1%; in the assay on MDA-MB-435 melanoma it was -18.6% (active); in the assay on SW-620 colon, 36%. Further, the growth in the assay with MCF7 breast was 28.9%; in the assay with HCT-116 colon, 15.4%; in the assay on HCC-2998 colon, 70.9%; in the assay on KM12 colon, 20.9%.

Consider `CNCc1cccc2c1OCCCCCCC(C)(O)CC(C)(C)S(=O)(=O)c1ccc(cc1)-c1cnc(N)c(n1)C(=O)N2` (stereo not drawn), for which the growth was -36.6% (active) in the assay with SR leukemia; -41.9% (active) in the assay with RPMI-8226 leukemia; 55.3% in the assay with OVCAR-8 ovarian; 55.9% in the assay on OVCAR-5 ovarian; 30.3% in the assay with OVCAR-4 ovarian; 38.1% in the assay with SK-OV-3 ovarian. For the same molecule, the growth with IGROV1 ovarian was 3.36% (active); in the assay on HS 578T breast it was 24.1%; in the assay with NCI/ADR-RES ovarian, 43.2%; with T-47D breast, 56.1%; with BT-549 breast it was 27.9%; in the assay on MDA-MB-435 melanoma, -85.6% (active). The growth is 5.13% (active) in the assay with SW-620 colon; -58.1% (active) with MCF7 breast; -82.3% (active) with HCT-116 colon; -6.01% (active) with HCC-2998 colon; -68.1% (active) in the assay on KM12 colon.

`COc1ccc(/C=C/C(=O)c2cc(S(N)(=O)=O)c(OC)cc2OC)cc1`: the growth in the assay with SR leukemia is 23.4%; in the assay on RPMI-8226 leukemia, 60.9%; with OVCAR-8 ovarian it was 93%; in the assay with OVCAR-5 ovarian, 98.3%; in the assay with OVCAR-4 ovarian, 103%; in the assay with SK-OV-3 ovarian it was 97.2%. For the same molecule, the growth in the assay on IGROV1 ovarian is 81.8%; with HS 578T breast, 89.1%; with NCI/ADR-RES ovarian it was 85.8%; in the assay on BT-549 breast, 82.8%; with MDA-MB-435 melanoma it was 53.3%; with SW-620 colon, 46.6%. In addition, the growth is 44.3% in the assay with MCF7 breast, 65.1% in the assay on HCT-116 colon, 83.2% with HCC-2998 colon and 40.9% in the assay on KM12 colon.
